Experiments:
Assay in all cases: bioluminescence (viable cell) signal fold change after vs before treatment, normalised to DMSO (ratio); higher = more tumour cell growth / less inhibition
Conditions in all cases: 10 µM; treatment time 6 days
[1] = tested on: LEGO organoid PT (PTEN-/-; TP53-/-)
Procedure: (§1)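 Luc2-labelled iPSC-derived glioblastoma-like organoids (LEGOs, genotypes PT = PTEN-/-;TP53-/-, PTCC = plus CDKN2A/B-/-, PTN = plus NF1-/-) were treated with 10 uM drug for 6 days (applied every other day) at 37 C. Bioluminescence imaging was done before treatment and 2 days after the last dose. BLI signals were normalised to the DMSO control on the same day and then to the pre-treatment signal (N=3).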

[2] = tested on: LEGO organoid PTCC (PTEN-/-; TP53-/-; CDKN2A-/-; CDKN2B-/-)
Procedure: as §1

[3] = tested on: LEGO organoid PTN (PTEN-/-; TP53-/-; NF1-/-)
Procedure: as §1

SMILES	bioluminescence [1]	bioluminescence [2]	bioluminescence [3]
O=C(c1cc(Cc2n[nH]c(=O)c3ccccc23)ccc1F)N1CCN(C(=O)C2CC2)CC1 [Olaparib]	1.23	1.32	0.865
COc1cc(C(C)=O)ccc1OCCCN1CCC(c2noc3cc(F)ccc23)CC1 [Iloperidone]	1.45	1.06	2.12
CC1=NN(c2ccccc2)C(=O)C1 [Edaravone]	0.893	0.508	1.12
CC(C)(S)[C@@H](N)C(=O)O [d-penicillamin]	0.964	0.914	1.11
CS(=O)(=O)c1ccc(C2=C(c3ccccc3)C(=O)OC2)cc1 [Rofecoxib]	1.25	0.638	2.18
Cc1cnc(NC(=O)C2=C(O)c3ccccc3S(=O)(=O)N2C)s1 [Meloxicam]	0.756	1.15	3.3
O=C(O)c1cccnc1 [Niacin]	0.772	2.03	1.59
CC(C)CN(C[C@@H](O)[C@H](Cc1ccccc1)NC(=O)O[C@H]1CCOC1)S(=O)(=O)c1ccc(N)cc1 [Amprenavir]	0.802	0.498	0.695
CCCC(CCC)C(=O)O [Valproic Acid]	1.01	0.784	0.834
O=C1[N-]C(=O)C(c2ccccc2)(c2ccccc2)N1.[Na+] [Phenytoin sodium]	0.855	1.45	0.866
Cl.O[C@@H](c1cc(C(F)(F)F)nc2c(C(F)(F)F)cccc12)[C@H]1CCCCN1 [Mefloquine hydrochloride]	0.499	0.922	0.359
CC(=O)Oc1ccccc1C(=O)O [Aspirin]	0.997	0.785	0.737

— the supplement of paper PMC10811239
